PubChem BioAssay AID504753 (Sanford-Burnham Center for Chemical Genomics, 2011)
Out of some 2,400 compounds screened, about 820 (34%) were called active.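 Rule for the calls: active = inhibition of at least 50% at 20 µM in any single replicate; inactive = the rest.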 Only a sample is shown.

Test system: glucose-6-phosphate dehydrogenase-6-phosphogluconolactonase (PfGluPho), Plasmodium falciparum 3D7
Experiment: PfG6PD inhibitors, hit retest, confirmation, biochemical, fluorescence intensity, single concentration (AID 504753);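 note: 0% = DMSO with substrate and 100% = DMSO lacking glucose-6-phosphate substrate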
Conditions: recombinant PfGluPho, NADPH-diaphorase-resazurin fluorescence; at 20 µM; hits give high values

inhibition, active:
Cc1ccc(NC(=O)Cn2sc3ccccc3c2=O)cc1 107%
C=CCc1ccccc1OCC(=O)N/N=C/c1ccccc1OCC 55.4%
COc1c(O)ccc2c1CN1CCc3cc4c(cc3C1C2)OCO4 (centres undefined) 71.4%
COc1ccc2c(c1)c(=Cc1ccc(N(C)C)cc1)c1cc(-c3ccccc3)[n+](C)n12 74%
O=[N+]([O-])c1c(NCCO)cc(Sc2nc3ccccc3s2)c2nonc12 68.6%
COc1ccc(CC(=O)NCC(=O)N/N=C/c2cc(Br)ccc2OC)cc1 70.9%
O=C(NC1=CC(=O)c2ccccc2C1=O)c1ccccc1 51.5%
O=C1/C(=C\c2ccc([N+](=O)[O-])cc2)CS(=O)(=O)C/C1=C/c1ccc([N+](=O)[O-])cc1 56.5%
O=c1[nH]c2ccccc2n2c(-c3ccccc3)nnc12 102%
CCSc1nnc(NC(=O)c2ccc(C)cc2)s1 75.1%
O=C(Nc1nc(-c2ccncc2)cs1)C1COc2ccccc2O1 (centres undefined) 52.1%
COc1ccc(OCc2nnc3n2N=C(c2ccccc2)C(CC(=O)O)S3)cc1 (centres undefined) 66.8%

inhibition, inactive:
CSc1n[nH]c(=S)n1N 19.9%
C=C1c2cccc(OC)c2O[C@H](C(=O)OCC)[C@@H]1CCCCCC -4.41%
CC1=CC(C)(C)Nc2ccc(OC(=O)CN3C(=O)C4CCCCC4C3=O)cc21 (centres undefined) 12.7%
Oc1c(C=Nc2cccc3nsnc23)ccc2ccccc12 27.2%
COc1cc(OC)c(C(=O)Nc2ccc(N(C)C)cc2)cc1OC 15.6%
COc1ccc(Cl)cc1-n1c(=S)sc2c(=O)n(-c3ccc(F)cc3)c(SCC(=O)O)nc21 34.5%
CCc1c(C)[nH]c(=S)c(C#N)c1C 46%
C#CCOCCOCCOCCNc1nc(N2CCN(C(=O)CCCCCCCCCCNC(=O)Cn3cc(CCCCCN)nn3)CC2)nc(N2CCN(C(=O)CCCCCCCCCCNC(=O)[C@H](CO)n3cc(CCCSC)nn3)CC2)n1 -12.8%
CCOC(=O)c1sc(NC(=O)CSc2nc(C)cc(C(F)(F)F)n2)c(C#N)c1C 29.8%
COc1ccc(C(=O)Nc2ccccc2C(=O)N/N=C/c2ccc(O)c(OC)c2)cc1 26.4%
O=C(CSc1nnc(SCc2ccc(Cl)cc2)s1)N/N=C/c1ccccc1Cl 30.5%
O=C(Nc1ccc(OC(F)(F)F)cc1)c1ccc2c(c1)no[n+]2[O-] 10.5%
COc1cc(C(=S)NCc2ccccc2)cc(Br)c1O 39.6%
COc1ccc(-n2c(C)cc(C(=O)CSc3nnc(-c4cccs4)o3)c2C)cc1 14.3%
COc1ccc(Cl)cc1NC(=O)CN(C)C(=O)CCCc1c[nH]c2ccccc12 27.2%
O=C(Nc1ccc(F)cc1)c1cc2c(s1)CCCC2 15.8%
CC(C)(C)c1nnc(NC(=O)C2c3ccccc3Oc3ccccc32)s1 27.4%
O=[N+]([O-])c1ccc(N2CCN(c3ccc(O)cc3)CC2)c(Cl)c1 8.94%
COC(=O)CCCC1=CC2=CC(=O)C(C)(OC(=O)c3cccs3)C(=O)C2=CN1CC(C)C (centres undefined) 2.11%
CCOc1ccc(-n2c(N)c(C(=O)NCC3CCCO3)sc2=S)cc1 (centres undefined) 24.8%
O=C(N/N=C\c1cccc(Br)c1)c1ccccc1-n1cccc1 32%
Cc1cc(N)n2nc(-c3ccc(C(C)(C)C)cc3)cc2n1 29.4%
O=c1oc2ccccc2cc1-c1cn(-c2ccccc2)c(=S)[nH]1 18.8%
Cc1ccc2nc(-c3ccc(Br)cc3)cn2c1 40.1%
Cc1ccc(-c2cn3cc(C)ccc3n2)cc1 40.7%
S=c1[nH]nc(-c2cc(-c3ccsc3)n[nH]2)n1-c1ccccc1 12.6%
CCOc1cccc(/C=N/N2C(=O)CSC2=S)c1O 10.3%
COC(=O)CCc1sc(Nc2ccc(Br)cc2)nc1-c1ccc(OC)cc1 -3.8%
Cn1c(CCC(=O)OCC(=O)NCc2ccccc2Cl)nc(=O)c2ccccc21 37.4%
COC(=O)c1sc(=S)n(-c2ccccc2)c1N 17%
O=C(CCn1nnc2ccccc21)OCC(=O)c1ccc([N+](=O)[O-])cc1 12.8%
O=C(Nc1ccc(S(=O)(=O)N2CCOCC2)cc1)c1ccc2ncsc2c1 12.6%
CN1CCN(c2ccc(NC(=O)c3ccc4c(c3)OCCO4)cc2Cl)CC1 17.7%
Cn1sc(=O)c2cc(S(=O)(=O)NC3CC3)ccc21 40%
COCCNC(=S)Nc1cc(S(=O)(=O)N2CCOCC2)ccc1N1CCCCC1 44.5%
CCc1cc(C(N)=O)c(NC(=O)c2ccc(OC)cc2)s1 16%
CCC(=C/c1sc2ccc3ccccc3c2[n+]1C)/C=C1\Sc2ccc3ccccc3c2N1C -4.66%
